Data reported in PubChem BioAssay (NCATS).
Results filed as inconclusive are left out. Entries that show only a call come without a potency. Calls of active or inactive are those of the source. Calls follow the shape of the dose curve; as a rule, active = well fitted inhibition curve with a large enough effect; inconclusive = small, poorly fitted or top-dose-only effect; inactive = no such curve, though single readings can be large or run the other way.

Assay: P-glycoprotein substrates identified in KB-3-1 adenocarcinoma cell line, qHTS therapeutic library screen (AID 1346986); also: nearly all actives have a fitted effect of over 60% in size
Conditions: KB-3-1 parental cells viability, CellTiter-Glo, 72 h; series mostly up to 44.5 µM
In short: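 In 1536-well format, 500 cells/well received pinned compound titrations and were incubated 72 h, 5% CO2. Viability was read by CellTiter-Glo; cytotoxic if AC50 < 10 uM and efficacy >50%.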

Row | SMILES | Potency | outcome
1 | C[C@@H]1CC[C@]2(C(=O)O)CC[C@]3(C)C(=CCC4[C@]5(C)C(CC[C@]43C)C(C)(C)[C@@H](O)[C@H](O)[C@@H]5O)C2[C@]1(C)O (stereo partly drawn) | inactive | 
2 | C=C1C(O[C@@H]2O[C@H](CO)[C@@H](O)[C@H](O)[C@@H]2O)CC2C(C)(C)C(O)CCC2(C)C1CC/C(C)=C\CO (stereo partly drawn) | inactive | 
3 | CCC1CC2C(C)=CC3CCCCC3C2(C)C2(OC(=O)C(C)(O)OC2=O)O1 (stereo not drawn) | inactive | 
4 | Nc1nc(CC(=O)Nc2ccc(CCNCC(O)c3ccccc3)cc2)cs1 (stereo not drawn) | inactive | 
5 | COC(=O)C1=COC(O[C@@H]2O[C@H](CO)[C@@H](O)[C@H](O)[C@H]2O)/C(=C\COC(=O)c2ccc(OC3OC(CO)C(O)C(O)C3O)c(OC)c2)C1CC(=O)OCCc1ccc(O)cc1 (stereo partly drawn) |  | inactive [at 9.29 µM]
6 | CC(=O)OCCC(C)CCC1C(C)(O)CCC2C(C)(C)CCCC21C (stereo not drawn) | inactive | 
7 | CC1OC(OC2C(CO)OC(OCC3OC(OC(=O)C45CCC(C)(C)CC4C4=CCC6C7(C)CCC(OC8OC(C(=O)O)C(O)C(OC9OC(CO)C(O)C(O)C9O)C8O)C(C)(C)C7CCC6(C)C4(C)CC5)C(O)C(O)C3O)C(O)C2O)C(O)C(O)C1O (stereo not drawn) |  | inactive [at 9.29 µM]
8 | CC(=O)OC[C@@]12[C@H](O)C[C@@H](C)[C@]3(C[C@@H](c4ccoc4)OC3=O)[C@H]1C[C@H](O)C[C@]21CO1 | inactive | 
9 | O=C(/C=C/c1ccc(O)cc1)O[C@H]1[C@@H]2C=CO[C@@H](O[C@@H]3O[C@H](CO)[C@@H](O)[C@H](O)[C@H]3O)[C@@H]2[C@@]2(CO)O[C@@H]12 | inactive | 
10 | C=C1[C@H]2[C@H](O[C@@H]3O[C@H](COC(=O)/C=C/c4cc(OC)c(O)c(OC)c4)[C@@H](O)[C@H](O)[C@H]3O)OC=C(C(=O)O)[C@H]2C[C@@H]1O | inactive | 
11 | CC1(CO)CC[C@]2(C(=O)O[C@@H]3O[C@H](CO)[C@@H](O)[C@H](O)[C@H]3O)CC[C@]3(C)C(=CCC4[C@@]5(C)CC[C@H](O[C@@H]6O[C@H](C(=O)O)[C@@H](O)[C@H](O)[C@H]6O)C(C)(C)C5CC[C@]43C)C2C1 (stereo partly drawn) |  | inactive [at 9.29 µM]
12 | NC(=O)c1cccc(-c2cc(O)cc(OC(=O)NC3CCCCC3)c2)c1 | inactive | 
13 | CC(NC(=O)CC(=O)O)c1nc2ccccc2c(=O)[nH]1 (stereo not drawn) | inactive | 
14 | CC(=O)O[C@H]1CC[C@@]2(CI)C(=CC[C@@H]3[C@@H]2CC[C@]2(C)[C@@H]([C@H](C)CCCC(C)C)CC[C@@H]32)C1 |  | inactive [at 9.29 µM]
15 | O=C(O)[C@H]1CCCC[C@H]1C(=O)N1CCc2ccccc2[C@H]1CN1C(=O)c2ccccc2C1=O | inactive | 
16 | C=C1[C@H]2CC[C@]3(O)[C@@](CC[C@@H]4[C@](C)(C(=O)O)CCC[C@]43C)(C2)[C@H]1OC(=O)/C(C)=C\C | inactive | 
17 | COc1cccc(-n2nc(C(=O)O)cc2-c2ccc(C3CCCCC3)c(Cl)c2)c1 | inactive | 
18 | C=CC(C)(O)CC/C=C(\C)C(=O)OCC1OC(OC2CCC3(C)C(CCC4(C)C3CC=C3C5CC(C)(C)C(O)CC5(C(=O)O)CCC34C)C2(C)C)C(O)C(OC2OC(CO)C(O)C(OC3OC(CO)C(O)C(OC4OC(COC5OC(CO)C(O)C(O)C5O)C(O)C(O)C4O)C3O)C2O)C1O (stereo not drawn) |  | inactive [at 9.29 µM]
19 | CC(C(=O)O)C1CCC2(C)C3C(=O)C=C4C(CCC(=O)C4(C)C)C3(C)CCC12C (stereo not drawn) | inactive | 

Row | SMILES | Potency | outcome
20 | COc1cc([C@H]2OC[C@]3(OC(C)=O)[C@@H](c4ccc(O[C@@H]5O[C@H](CO)[C@@H](O)[C@H](O)[C@H]5O)c(OC)c4)OC[C@H]23)ccc1O | inactive | 
21 | C/C=C/C1=CC2=C(CO1)C(=O)[C@](C)(O)[C@H](OC(=O)c1c(O)cc(OC)c(O)c1C)C2 | inactive | 
22 | CC(C)=CCC[C@](C)(O[C@@H]1O[C@H](CO[C@@H]2OC[C@@H](O)[C@H](O)[C@H]2O)[C@@H](O)[C@H](O)[C@H]1O)[C@H]1CC[C@]2(C)[C@@H]1[C@H](O)C[C@@H]1[C@@]3(C)CC[C@H](O[C@@H]4O[C@H](CO)[C@@H](O)[C@H](O)[C@H]4O[C@@H]4O[C@H](CO)[C@@H](O)[C@H](O)[C@H]4O)C(C)(C)[C@@H]3CC[C@]12C | inactive | 
23 | CC1(C)CCC(C)(C)c2cc([C@@H](O)C(=O)Nc3ccc(C(=O)O)cc3F)ccc21 | inactive | 
24 | CC(/C=C/[C@]1(O)[C@@]2(C)CO[C@@]1(C)C[C@@H](O)C2)=C\C(=O)O[C@@H]1O[C@H](CO)[C@@H](O)[C@H](O)[C@H]1O | inactive | 
25 | CC(=O)OC[C@@]12[C@@H](OC(C)=O)C[C@@H](C)[C@](C)([C@@H]3C[C@H]4C=CO[C@H]4O3)[C@H]1CCC[C@]21CO1 | inactive | 
26 | COc1cc(CCc2ccccc2)c(C(=O)O)c2c1CC(C(C)(C)O)O2 (stereo not drawn) | inactive | 
27 | OCC1=CC[C@@H]2C=CO[C@@H](O[C@@H]3O[C@H](CO)[C@@H](O)[C@H](O)[C@H]3O)[C@H]12 | inactive | 
28 | CC(C)C1=CC2=CCC3[C@](C)(CCC[C@@]3(C)C(=O)O)C2CC1O (stereo partly drawn) | inactive | 
29 | CC12CCC3c4ccc(O)cc4CCC3C1CCC2OC1OC(C(=O)O)C(O)C(O)C1O (stereo not drawn) | inactive | 
30 | N#CC1C(=O)Nc2scc(-c3ccc(-c4ccccc4O)cc3)c2C1=O (stereo not drawn) | inactive | 
31 | CC(=O)O[C@@]1(C)C[C@@H](O)[C@]2(O)C=CO[C@@H](O[C@@H]3O[C@H](CO)[C@@H](O)[C@H](O)[C@H]3O)[C@@H]21 | inactive | 
32 | C=CC1(C)CC(O)C2(CCC3C(C)(C(=O)O)CCCC3(C)C2=O)C1 (stereo not drawn) | inactive | 
33 | C/C(=C\CCC(C)(O)c1ccc(C)cc1)C(=O)O (stereo not drawn) | inactive | 
34 | C=CCc1ccc(O[C@@H]2O[C@H](CO)[C@@H](O)[C@H](O)[C@H]2O)c(OC)c1 | inactive | 
35 | O=C(OCc1cccc(O)c1O[C@@H]1O[C@H](CO)[C@@H](O)[C@H](O)[C@H]1O)C1(O)C(=O)C2C=CC1C1C=CC(=O)C(O)(C(=O)OCc3cccc(O)c3O[C@@H]3O[C@H](CO)[C@@H](O)[C@H](O)[C@H]3O)C21 (stereo partly drawn) |  | inactive [at 9.29 µM]
36 | CCC[C@@H]1C[C@@H](C(=O)N[C@@H]([C@H]2O[C@H](SC)[C@H](O)[C@@H](O)[C@@H]2O)[C@@H](C)O)N(C)C1 | inactive | 
37 | CN1C(=O)c2ccccc2-n2c(nc3ccccc3c2=O)[C@@]12O[C@H]2c1ccccc1 | inactive | 
38 | O=C(O)c1cc(O[C@@H]2O[C@H](CO[C@@H]3OC[C@@H](O)[C@H](O)[C@H]3O)[C@@H](O)[C@H](O)[C@H]2O)c2ccccc2c1O | inactive | 
